# Reference: ChEMBL document CHEMBL1157539, “Thousands of chemical starting points for antimalarial lead identification” (Nature, 2010)
# Assays:
# Format in all cases: functional
# [1] = tested on: Plasmodium falciparum; experiment: GSK_TCMDC: Inhibition of Plasmodium falciparum 3D7 in whole red blood cells, using parasite LDH activity as an index of growth. Test compounds present at 2uM
# [2] = tested on: Plasmodium falciparum; experiment: GSK_TCMDC: Inhibition of Plasmodium falciparum Dd2 in whole red blood cells, using parasite LDH activity as an index of growth. Test compounds present at 2uM
# [3] = tested on: HepG2; experiment: GSK_TCMDC: Percent inhibition of human HepG2 cell line. Test compounds present at 10uM.
SMILES,Inhibition [1] [%],Inhibition [2] [%],Inhibition [3] [%]
CCNS(=O)(=O)c1ccc(Oc2ccc([N+](=O)[O-])cc2)cc1,94,85,1
CCCCCC(C)N/C(=N/c1cccc(Cl)c1Cl)Nc1ccc(C#N)cc1O (stereo unspecified),100,98,28
COc1ccc(CNC2CCN(C)CC2)cc1-c1ccc(S(=O)(=O)NCc2ccccc2)s1.O=C(O)C(F)(F)F,100,100,62
CC(=O)Nc1ccc(S(=O)(=O)N2CCN(c3nc(NC4CCCC4)c4ccccc4n3)CC2)cc1,88,2,7
CC[C@H]1CN(Cc2ccco2)CC[C@H]1CCCc1ccnc2ccc(O)cc12,93,14,31
Cc1nc(C)c(CC(=O)Nc2ccc(-c3cccc(-c4nc5cc(C(F)(F)F)ccc5[nH]4)c3)cc2)s1,86,4,67
CC1(C)N=C(N)N=C(Nc2ccc(Cl)cc2)N1.Cl,97,0,8
COc1cccc2c(Nc3ccccc3C)nc(Nc3ccccc3C)nc12,95,36,9
CN(C)CCCOc1ccc(CCNCc2cccc(Oc3ccc(Cl)cc3)c2)cc1.O=C(O)C(F)(F)F,94,26,57
O=C(NCc1cc2c(cc1Cl)OCO2)c1ccc(CNC2CCN(Cc3ccccc3)CC2)cc1.O=C(O)C(F)(F)F,100,47,11
COc1ccc2nccc(N3CCC(NCCNCc4ccc5c(n4)NC(=O)CS5)C3)c2n1.Cl (stereo unspecified),100,5,0
CN(C)CCNCc1ccc(-c2ccc3c(Nc4ccc(Oc5ccccc5)cc4)ccnc3c2)o1,100,99,19
COc1ccc(NC(=O)NC2CCN(c3ccnc4ccccc34)C2)cc1.O=C(O)C(F)(F)F (stereo unspecified),94,0,3
Cc1cc(N2CCCC2)nc(Nc2ccc(NC(=O)C(C)C)cc2)n1,97,36,40
O=S(=O)(c1ccc(OC(F)(F)F)cc1)C1CC2CCC(C1)N2S(=O)(=O)c1ccc(Cl)c(C(F)(F)F)c1 (stereo unspecified),100,95,1
CCCCCCNC(=O)C1Cc2c([nH]c3ccc(Br)cc23)C2(CCN(Cc3ccccc3)CC2)N1 (stereo unspecified),100,75,100
CN1CCC(NCc2cccc(-c3cccc(S(=O)(=O)NCc4ccccc4)c3)c2)CC1.O=C(O)C(F)(F)F,100,6,57
O=C(Nc1ccc(F)c(Cl)c1)NC1CCN(c2ccnc3cc(Cl)ccc23)C1.O=C(O)C(F)(F)F (stereo unspecified),100,74,37
CCN(CC)S(=O)(=O)c1cc(-c2ccc(=O)n(CC(=O)c3ccc(C)cc3)n2)ccc1C,86,66,6
COC(=O)c1cccc(CNCc2ccc(-c3ccc(-c4nc5ccccc5[nH]4)s3)cc2)c1.O=C(O)C(F)(F)F,100,79,20
NC(=O)c1cc2nc(Nc3ccc(F)cc3)nc(Nc3ccc(S(N)(=O)=O)cc3)c2[nH]1.O=CO,100,99,2

SMILES,Inhibition [1] [%],Inhibition [2] [%],Inhibition [3] [%]
Nc1ccn([C@@H]2O[C@H](COC(c3ccccc3)(c3ccccc3)c3ccccc3)[C@@H](O)[C@@H]2O)c(=O)n1,93,2,26
CSCCC(C(=O)O)N1C(=O)c2ccccc2C1=O (stereo unspecified),91,0,0
Oc1cccc(-c2nc3cc(C4=NC5CCCCC5N4)ccc3[nH]2)c1 (stereo unspecified),94,99,3
Oc1c(CN2CCCC(C(F)(F)F)C2)cc(Cl)c2ccccc12 (stereo unspecified),94,53,23
Cc1cccc2nc(-c3ccc(-c4ccc(CN5CCN(C6CCN(C)CC6)CC5)cc4)cc3)[nH]c12.O=C(O)C(F)(F)F,100,100,99
Cc1[nH]c(C)c(-c2ccc(/C=C/c3ccccn3)cc2)c(=O)c1Cl,97,96,0
O=C(Nc1cccc(-c2ccc(-c3nc4ccccc4[nH]3)cc2)c1)c1cccnc1,100,1,18
COc1ccc2ncc(F)c(CCN3CCC(NCc4cc(OC)c5c(c4)OCCO5)CC3)c2n1.Cl,100,53,0
COc1cc2c(cc1S(=O)(=O)c1ccc(NC(=O)Nc3ccc(F)cc3)cc1)CCN(C)CC2.Cl,99,55,0
CCc1cn2c3c(cc(C(=O)N[C@@H](Cc4ccccc4)[C@H](O)CNCc4cccc(C)c4)cc13)N(C)S(=O)(=O)CC2.O=CO,96,98,5
Cc1ccc2c(NC(=O)Nc3ccc(N(C)C)cc3)cc(C)nc2c1,98,20,0
Cl.Clc1ccc(-n2cnc3c(Nc4ccc(Oc5ccccc5)cc4)ncnc32)cc1Cl,99,65,4
O=C(NC1CC1)c1ccc2cc(C(=O)N3Cc4ccccc4C(c4ccccc4)C3)ccc2c1 (stereo unspecified),97,64,0
COc1ccc(C2CC(c3cccs3)=NN2C(=O)CNc2ccccc2F)cc1OC (stereo unspecified),87,45,11
O=c1c(NCCCN(Cc2ccc(F)cc2)c2ccccn2)c(NCc2ccncc2)c1=O,100,95,30
COc1ccc2ncc(Cl)c(NCC3(O)CCC(NCc4ccc5c(n4)NC(=O)CS5)CC3)c2n1.Cl (stereo unspecified),96,31,39
N#Cc1ccc(CN2CCC(Oc3ccc(NC(=O)c4ccsc4)cc3Cl)C2)cc1.O=C(O)C(F)(F)F (stereo unspecified),88,79,29
O=C(O)C(F)(F)F.Oc1ccc(CCNc2nc(NCCCOc3ccccc3-c3ccncc3)nc(N3CCNCC3)n2)cc1,96,0,8
COc1cc(NCCCCCNc2cc(Cl)nc3ccccc23)nc2ccccc12,100,54,17
O=C1NC(c2ccccc2)C2(CCN(CC(O)COc3cccc4ncccc34)CC2)O1 (stereo unspecified),92,95,5
Cc1ccc2c(=O)n(C)c(=O)n(C)c2n1,98,0,15

SMILES,Inhibition [1] [%],Inhibition [2] [%],Inhibition [3] [%]
COc1ccc(-c2cccc(NC(=O)c3cccc(C#N)c3)c2)cc1CN1CCCN(C)CC1.O=C(O)C(F)(F)F,100,99,22
Cc1cnc(C(=O)Nc2cccc(-c3ccc(-c4nc5cc(F)ccc5[nH]4)cc3)c2)cn1,100,13,19
CCNc1cc(C(=O)N[C@@H](Cc2ccccc2)[C@H](O)CNC2(Cc3cccc(Cl)c3)CCC2)cc(N2CCCCS2(=O)=O)c1.Cl,95,83,22
O=S(=O)(c1cc(Cl)ccc1Cl)N1CCCCC(c2ccc(C(F)(F)F)cc2)=N1,87,68,15
O=[N+]([O-])c1ccc(-n2nc(Cc3ccccc3)n(Cc3cccc(F)c3)c2=S)c(C(F)(F)F)c1,100,100,4
COc1ccc(-c2cnc3ccc(N4CCCC4)nn23)cc1OC.O=CO,98,98,40
O=C(Nc1ccc(-c2ccc(-c3nc4cc(C(F)(F)F)ccc4[nH]3)cc2)cc1)Nc1ccc(F)c(F)c1F,99,100,39
CCC(CC)CN1C(=O)C(C)(c2ccccc2)N=C1N.O=C(O)C(F)(F)F (stereo unspecified),84,11,1
CCN(CC)CCN(Cc1ccc(-c2ccc(Cl)cc2)cc1)C(=O)Cn1cc(CN(C)C)c(=O)nc1SCc1ccc(F)cc1,99,99,49
CNCCNCc1ccc(-c2ccc(-c3nc4cc(C(F)(F)F)ccc4[nH]3)s2)cc1.O=C(O)C(F)(F)F,99,100,30
O=C(NCc1ccccc1[S+]([O-])c1ccccc1CO)C(F)(F)F (stereo unspecified),98,2,50
Cc1cccc2nc(-c3ccc(-c4cccc(NC(=O)CN5CCN(C)CC5)c4)s3)[nH]c12,96,51,7
COc1c(I)cc(Cc2cnc(N)nc2N)cc1I,91,0,5
CS(=O)(=O)c1cccc(-c2ccc3oc(C(N)=O)c(NC(=O)c4cccs4)c3c2)c1,86,77,11
Cc1nc(C)c(-c2ccc(C(=O)c3ccccc3)cc2)c(O)c1Br,95,96,0
CN(C)CCCNC(=O)c1ccccc1Sc1ccccc1C#N.Cl,89,3,11
Nc1nccc2ccc(-c3ccc(OCc4ccccc4)cc3)cc12.O=C(O)C(F)(F)F,100,67,40
CC(=O)c1c[nH]c(C(=O)Nc2ccc(-c3cn4ccccc4n3)cc2)c1,98,95,20
CN1CCC(N2CCN(c3ccc4c(=O)nc(CCc5cccc(F)c5F)n(CC(=O)N(C)Cc5ccc(-c6ccc(C(F)(F)F)cc6)cc5)c4n3)CC2)CC1.O=C(O)C(O)C(O)C(=O)O,100,99,15
Cl.NC1=NC(c2ccccc2)N(c2ccccc2)C(N)=N1 (stereo unspecified),96,85,0
